# Measured values taken from PubChem BioAssay (EPA / NIEHS).
# Inconclusive results are not listed. Active and inactive are the calls of the source. The calls were made as follows: active = hit-call score of the fitted dose curve at least 0.9, where 1 is the maximum; inconclusive = response in the unintended direction; inactive = score below 0.9.
# Assays:
# [1] = target: human Dual Specificity Protein Phosphatase 3 (DUSP3), DUSP3 (gene 1845) (UniProt P51452); assay: NVS_ENZ_hDUSP3: NovaScreen (NVS) Enzymatic Assay for human Dual Specificity Protein Phosphatase 3 (DUSP3) (AID 2283152);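 also: phosphatase activity of recombinant human DUSP3 on a fluorogenic substrate without cells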
# How it was run: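 Cell-free assay with recombinant human DUSP3 and fluorogenic substrate, read by fluorescence intensity. Primary screen ran duplicate at 25 uM; actives followed up in concentration series; loss of signal versus DMSO scored.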
# [2] = target: human Ephrin type-B Receptor 1 (EphB1), EPHB1 (gene 2047) (UniProt P54762); assay: NVS_ENZ_hEphB1: NovaScreen (NVS) Enzymatic Assay for human Ephrin type-B Receptor 1 (EphB1) (AID 2283154)
# How it was run: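 Cell-free kinase assay with recombinant enzyme, fluorescent substrate and electrophoretic mobility-shift separation of substrate and product; read 1 h after dosing. Single-concentration duplicate screen at 25 uM; loss of signal versus DMSO baseline.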
# [3] = target: human Esterase Plasma (ES), BCHE (gene 590) (UniProt P06276); assay: NVS_ENZ_hES: NovaScreen (NVS) Enzymatic Assay for human Esterase Plasma (ES) (AID 2283157)
# How it was run: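 Chemicals were added to plasma-extracted human enzyme in a cell-free format, and activity was read colorimetrically after 0.25 hour. Activity loss was referenced to DMSO; concentration-response top dose was 50 uM.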
# [4] = target: human Beta-secretase (BACE), BACE1 (gene 23621) (UniProt P56817); assay: NVS_ENZ_hBACE: NovaScreen (NVS) Enzymatic Assay for human Beta-secretase (BACE) (AID 2283140);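 also: hits are inhibitors that reduce fluorescent substrate signal versus DMSO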
# How it was run: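 Cell-free assay of recombinant Sf9-expressed human BACE with fluorescent substrate, read by fluorescence intensity after 1 h. Primary screen in duplicate at 25 uM; actives then run in concentration series; loss of signal relative to DMSO.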
# [5] = target: human Elastase, ELANE (gene 1991) (UniProt P08246); assay: NVS_ENZ_hElastase: NovaScreen (NVS) Enzymatic Assay for human Elastase (AID 2283153)
# How it was run: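 Cell-free elastase from human neutrophils, 1.5 h after dosing, activity read by absorbance. Primary screen in duplicate at 25 uM; hits (e.g., 30% inhibition) rerun in singleton concentration-response up to 50 uM, fitted versus DMSO.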
# [6] = target: human AKT serine/threonine Kinase 2 (AKT2), AKT2 (gene 208) (UniProt P31751); assay: NVS_ENZ_hAKT2: NovaScreen (NVS) Enzymatic Assay for human AKT serine/threonine Kinase 2 (AKT2) (AID 2283141)
# How it was run: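 Cell-free fluorescence/electrophoretic mobility shift readout of recombinant human AKT2 activity, 1 h after chemical dosing. Duplicate primary screen at 25 uM, then singleton concentration-response up to 50 uM; loss of signal versus DMSO baseline.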
# [7] = target: human Casein Kinase 1-delta (CK1D), CSNK1D (gene 1453) (UniProt P48730); assay: NVS_ENZ_hCK1D: NovaScreen (NVS) Enzymatic Assay for human Casein Kinase 1-delta (CK1D) (AID 2283148)
# How it was run: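 Recombinant human CK1-delta, cell-free; fluorescent substrate with electrophoretic mobility-shift separation of product, read 1 h after dosing. Single 25 uM duplicate screen, then concentration-response up to 50 uM; loss of signal vs DMSO.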
# [8] = target: human Colony Stimulating Factor 1 Receptor (CSF1R), CSF1R (gene 1436) (UniProt P07333); assay: NVS_ENZ_hCSF1R: NovaScreen (NVS) Enzymatic Assay for human Colony Stimulating Factor 1 Receptor (CSF1R) (AID 2283150)
# How it was run: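 Cell-free recombinant human CSF1R kinase with fluorescent substrate, product separated by electrophoretic mobility shift; read 1 h after dosing. Primary screen at 25 uM in duplicate, actives then in concentration-response up to 50 uM, relative to DMSO.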
# [9] = target: human Caspase 8 (CASP8), CASP8 (gene 841) (UniProt Q14790); assay: NVS_ENZ_hCASP8: NovaScreen (NVS) Enzymatic Assay for human Caspase 8 (CASP8) (AID 2283146)
# How it was run: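 E. coli-expressed enzyme was used in a cell-free fluorogenic substrate assay read 1 h after dosing. Loss of signal was scored relative to DMSO, and the primary screen was run in duplicate at 25 uM.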
# [10] = target: human Ephrin type-A Receptor 1 (EphA1), EPHA1 (gene 2041) (UniProt P21709); assay: NVS_ENZ_hEphA1: NovaScreen (NVS) Enzymatic Assay for human Ephrin type-A Receptor 1 (EphA1) (AID 2283158);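 also: activity is signal loss versus DMSO meaning EphA1 kinase inhibition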
# How it was run: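 Chemicals first tested in duplicate at 25 uM against recombinant EphA1 with a fluorescent substrate; those passing threshold went to singleton dose-response topping at 50 uM. Activity read 1 h later as mobility-shift fluorescence, loss of signal relative to DMSO.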
# [11] = target: Histone deacetylase 3 (Homo sapiens) (UniProt O15379); assay: NVS_ENZ_hHDAC3: NovaScreen (NVS) Enzymatic Assay for human Histone Deacetylase 3 (HDAC3) (AID 2283163)
# How it was run: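 Recombinant human HDAC3 with fluorescent substrate, 1 h after dosing; product separated from substrate by electrophoretic mobility shift and read by fluorescence. Primary screen at 25 uM in duplicate; actives (e.g. ≥30% inhibition) retested in concentration-response up to 50 uM.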
# [12] = target: human Casein Kinase 2- alpha 2 beta 2 (CK2a2b2), CSNK2A1 (gene 1457) (UniProt P68400); assay: NVS_ENZ_hCK2a2b2: NovaScreen (NVS) Enzymatic Assay for human Casein Kinase 2- alpha 2 beta 2 (CK2a2b2) (AID 2283147)
# How it was run: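 Cell-free recombinant CK2 α2β2 holoenzyme with a fluorescent peptide substrate; product separated by electrophoretic mobility shift and read 1 h after dosing. Single-point screen at 25 uM in duplicate; actives were followed with concentration-response up to 50 uM versus DMSO.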
# [13] = target: human FYN Proto-Oncogene, Src family Tyrosine Kinase (Fyn), FYN (gene 2534) (UniProt P06241); assay: NVS_ENZ_hFyn: NovaScreen (NVS) Enzymatic Assay for human FYN Proto-Oncogene, Src family Tyrosine Kinase (Fyn) (AID 2283161)
# How it was run: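 Recombinant enzyme with fluorescent substrate, product separated by electrophoretic mobility shift; read 1 h after dosing. Duplicate 25 uM single-point screen, actives retested in concentration series; loss of signal vs DMSO.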
# human Beta-secretase (BACE), BACE1 (gene 23621), sequence (P56817 whole entry, looked up): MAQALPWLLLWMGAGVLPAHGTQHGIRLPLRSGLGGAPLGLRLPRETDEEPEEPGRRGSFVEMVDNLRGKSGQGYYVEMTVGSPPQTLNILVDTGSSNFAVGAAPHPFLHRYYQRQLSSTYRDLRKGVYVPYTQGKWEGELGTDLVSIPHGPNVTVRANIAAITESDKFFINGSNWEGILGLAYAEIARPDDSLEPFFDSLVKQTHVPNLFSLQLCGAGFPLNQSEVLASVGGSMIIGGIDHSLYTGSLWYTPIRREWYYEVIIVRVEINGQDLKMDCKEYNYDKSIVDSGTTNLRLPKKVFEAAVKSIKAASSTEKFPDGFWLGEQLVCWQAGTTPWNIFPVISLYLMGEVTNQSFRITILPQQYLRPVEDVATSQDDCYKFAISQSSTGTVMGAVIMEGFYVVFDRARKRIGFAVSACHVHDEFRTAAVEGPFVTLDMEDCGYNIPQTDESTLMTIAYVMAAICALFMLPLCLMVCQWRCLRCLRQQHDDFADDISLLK
# human Ephrin type-A Receptor 1 (EphA1), EPHA1 (gene 2041), sequence (P21709 whole entry, looked up): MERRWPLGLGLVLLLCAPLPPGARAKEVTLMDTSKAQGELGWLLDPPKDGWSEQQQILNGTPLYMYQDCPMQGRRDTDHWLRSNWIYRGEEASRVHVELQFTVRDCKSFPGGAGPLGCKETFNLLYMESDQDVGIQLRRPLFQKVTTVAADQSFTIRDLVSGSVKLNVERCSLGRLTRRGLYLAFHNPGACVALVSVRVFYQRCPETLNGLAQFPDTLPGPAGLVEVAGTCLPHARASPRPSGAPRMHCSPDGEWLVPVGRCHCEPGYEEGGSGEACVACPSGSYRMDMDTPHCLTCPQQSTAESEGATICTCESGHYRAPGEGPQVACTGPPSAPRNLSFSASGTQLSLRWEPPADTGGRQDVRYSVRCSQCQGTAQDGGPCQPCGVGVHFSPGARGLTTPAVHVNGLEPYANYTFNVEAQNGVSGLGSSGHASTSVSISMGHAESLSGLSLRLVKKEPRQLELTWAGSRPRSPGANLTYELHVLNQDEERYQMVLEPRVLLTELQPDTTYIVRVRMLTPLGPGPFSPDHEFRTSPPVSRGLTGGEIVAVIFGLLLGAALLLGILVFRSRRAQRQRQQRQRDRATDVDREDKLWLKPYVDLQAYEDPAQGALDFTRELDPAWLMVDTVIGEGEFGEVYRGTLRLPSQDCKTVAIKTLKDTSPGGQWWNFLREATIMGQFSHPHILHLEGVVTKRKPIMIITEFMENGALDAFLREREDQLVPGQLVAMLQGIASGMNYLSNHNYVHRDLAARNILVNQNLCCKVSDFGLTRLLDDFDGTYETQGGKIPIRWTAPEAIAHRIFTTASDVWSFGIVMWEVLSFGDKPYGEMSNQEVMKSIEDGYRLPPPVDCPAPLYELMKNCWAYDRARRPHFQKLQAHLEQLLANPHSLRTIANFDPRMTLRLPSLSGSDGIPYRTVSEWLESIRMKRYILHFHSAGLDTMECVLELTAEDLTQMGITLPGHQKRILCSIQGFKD
# human Dual Specificity Protein Phosphatase 3 (DUSP3), DUSP3 (gene 1845), sequence (P51452 whole entry, looked up): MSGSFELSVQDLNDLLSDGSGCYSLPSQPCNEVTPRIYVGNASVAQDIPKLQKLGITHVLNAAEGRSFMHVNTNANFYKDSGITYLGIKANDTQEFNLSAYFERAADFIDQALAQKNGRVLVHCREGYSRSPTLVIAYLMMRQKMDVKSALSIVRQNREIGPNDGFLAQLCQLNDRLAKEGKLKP
# human Casein Kinase 1-delta (CK1D), CSNK1D (gene 1453), sequence (P48730 whole entry, looked up): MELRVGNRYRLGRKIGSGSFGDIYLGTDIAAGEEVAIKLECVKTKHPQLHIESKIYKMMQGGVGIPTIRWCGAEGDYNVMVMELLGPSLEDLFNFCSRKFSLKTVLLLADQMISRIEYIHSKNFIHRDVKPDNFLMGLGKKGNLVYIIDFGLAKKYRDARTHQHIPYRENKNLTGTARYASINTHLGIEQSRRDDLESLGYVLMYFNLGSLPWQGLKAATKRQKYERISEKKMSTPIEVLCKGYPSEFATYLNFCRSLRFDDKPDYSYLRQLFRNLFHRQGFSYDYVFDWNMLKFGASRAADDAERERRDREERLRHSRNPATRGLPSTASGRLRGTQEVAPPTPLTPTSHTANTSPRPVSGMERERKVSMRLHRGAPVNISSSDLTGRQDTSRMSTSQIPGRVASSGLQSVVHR
# human Colony Stimulating Factor 1 Receptor (CSF1R), CSF1R (gene 1436), sequence (P07333 whole entry, looked up): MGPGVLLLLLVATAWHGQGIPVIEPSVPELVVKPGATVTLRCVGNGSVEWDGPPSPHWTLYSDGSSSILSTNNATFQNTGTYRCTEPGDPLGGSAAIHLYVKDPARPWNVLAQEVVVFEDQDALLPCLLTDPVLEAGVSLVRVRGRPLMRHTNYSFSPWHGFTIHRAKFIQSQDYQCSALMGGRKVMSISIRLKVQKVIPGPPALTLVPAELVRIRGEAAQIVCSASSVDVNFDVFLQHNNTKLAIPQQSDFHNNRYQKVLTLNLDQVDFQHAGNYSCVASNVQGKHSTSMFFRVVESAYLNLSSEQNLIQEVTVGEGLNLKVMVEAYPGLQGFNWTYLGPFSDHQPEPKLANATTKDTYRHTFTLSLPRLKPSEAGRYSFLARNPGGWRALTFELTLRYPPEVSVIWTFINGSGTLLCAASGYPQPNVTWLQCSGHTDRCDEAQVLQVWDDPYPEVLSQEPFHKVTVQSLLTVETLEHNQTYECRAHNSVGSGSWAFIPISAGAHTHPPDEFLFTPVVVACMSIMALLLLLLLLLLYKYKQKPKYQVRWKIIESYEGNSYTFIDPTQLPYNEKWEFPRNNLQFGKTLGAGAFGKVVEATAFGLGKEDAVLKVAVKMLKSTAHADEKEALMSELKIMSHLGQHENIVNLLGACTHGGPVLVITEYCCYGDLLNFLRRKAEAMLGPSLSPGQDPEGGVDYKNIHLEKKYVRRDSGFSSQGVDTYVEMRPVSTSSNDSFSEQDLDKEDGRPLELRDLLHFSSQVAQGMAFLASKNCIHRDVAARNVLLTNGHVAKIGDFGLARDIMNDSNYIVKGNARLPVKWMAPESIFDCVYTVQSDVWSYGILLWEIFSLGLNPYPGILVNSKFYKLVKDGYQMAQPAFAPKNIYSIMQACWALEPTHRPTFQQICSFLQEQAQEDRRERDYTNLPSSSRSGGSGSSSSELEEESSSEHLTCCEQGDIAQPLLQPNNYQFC
# human Esterase Plasma (ES), BCHE (gene 590), sequence (P06276 whole entry, looked up): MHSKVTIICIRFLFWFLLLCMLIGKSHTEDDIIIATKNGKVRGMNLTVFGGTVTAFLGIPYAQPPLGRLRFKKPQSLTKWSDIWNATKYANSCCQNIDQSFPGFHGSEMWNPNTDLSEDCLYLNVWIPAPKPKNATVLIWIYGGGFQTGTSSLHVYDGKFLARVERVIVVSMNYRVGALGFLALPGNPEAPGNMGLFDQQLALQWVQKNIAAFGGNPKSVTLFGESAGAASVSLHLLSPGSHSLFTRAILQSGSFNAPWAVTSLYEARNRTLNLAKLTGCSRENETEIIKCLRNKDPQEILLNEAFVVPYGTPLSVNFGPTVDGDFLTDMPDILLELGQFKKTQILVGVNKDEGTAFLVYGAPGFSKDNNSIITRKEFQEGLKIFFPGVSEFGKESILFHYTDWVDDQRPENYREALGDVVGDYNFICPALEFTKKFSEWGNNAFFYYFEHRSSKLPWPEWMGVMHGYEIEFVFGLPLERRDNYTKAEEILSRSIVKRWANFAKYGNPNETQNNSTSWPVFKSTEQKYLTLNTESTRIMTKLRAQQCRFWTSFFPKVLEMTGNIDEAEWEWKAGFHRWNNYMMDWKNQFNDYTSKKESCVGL
# human Ephrin type-B Receptor 1 (EphB1), EPHB1 (gene 2047), sequence (P54762 whole entry, looked up): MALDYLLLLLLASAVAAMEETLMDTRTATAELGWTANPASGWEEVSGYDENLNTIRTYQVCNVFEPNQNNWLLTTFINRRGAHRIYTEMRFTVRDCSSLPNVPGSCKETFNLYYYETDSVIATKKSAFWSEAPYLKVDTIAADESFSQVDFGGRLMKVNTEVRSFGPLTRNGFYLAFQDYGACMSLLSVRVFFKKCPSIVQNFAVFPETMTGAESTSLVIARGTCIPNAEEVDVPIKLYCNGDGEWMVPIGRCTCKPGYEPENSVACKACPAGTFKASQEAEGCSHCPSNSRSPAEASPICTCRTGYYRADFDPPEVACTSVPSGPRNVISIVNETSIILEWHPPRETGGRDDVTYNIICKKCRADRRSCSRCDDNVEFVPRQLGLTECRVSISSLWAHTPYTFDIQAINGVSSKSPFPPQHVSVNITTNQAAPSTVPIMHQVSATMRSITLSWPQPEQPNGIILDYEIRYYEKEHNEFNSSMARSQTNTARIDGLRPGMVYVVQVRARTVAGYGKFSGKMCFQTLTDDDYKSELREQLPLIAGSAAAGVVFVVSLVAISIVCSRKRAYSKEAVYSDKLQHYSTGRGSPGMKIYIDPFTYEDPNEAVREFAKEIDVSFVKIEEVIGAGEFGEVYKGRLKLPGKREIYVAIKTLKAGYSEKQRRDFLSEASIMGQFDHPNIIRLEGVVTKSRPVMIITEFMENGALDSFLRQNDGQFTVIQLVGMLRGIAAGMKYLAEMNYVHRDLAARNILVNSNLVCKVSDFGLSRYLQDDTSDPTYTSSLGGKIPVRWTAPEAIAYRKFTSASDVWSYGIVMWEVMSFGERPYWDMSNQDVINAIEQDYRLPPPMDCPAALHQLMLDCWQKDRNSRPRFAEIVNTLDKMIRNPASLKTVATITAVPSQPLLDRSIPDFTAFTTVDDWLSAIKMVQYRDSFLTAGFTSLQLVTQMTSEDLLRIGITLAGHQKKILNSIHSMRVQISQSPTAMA
# human Elastase, ELANE (gene 1991), sequence (P08246 whole entry, looked up): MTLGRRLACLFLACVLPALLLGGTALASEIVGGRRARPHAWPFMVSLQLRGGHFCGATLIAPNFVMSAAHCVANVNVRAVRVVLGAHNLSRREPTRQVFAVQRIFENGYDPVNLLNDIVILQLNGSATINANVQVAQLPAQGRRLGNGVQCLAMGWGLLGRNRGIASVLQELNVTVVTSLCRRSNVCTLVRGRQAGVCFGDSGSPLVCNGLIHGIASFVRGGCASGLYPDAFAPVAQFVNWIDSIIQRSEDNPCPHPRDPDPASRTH
smiles,measurement,setting,value
COC(=O)CSc1cc(N=c2sc(=O)n3n2CCCC3)c(F)cc1Cl,outcome,[1],inactive
same,outcome,[2],inactive
same,outcome,[3],inactive
CCCCCOC(=O)COc1cc(N2C(=O)C3=C(CCCC3)C2=O)c(F)cc1Cl,AC50,[4],3.5 µM (active)
same,outcome,[5],inactive
OB(O)O,outcome,[6],inactive
CCNc1nc(N)nc(Cl)n1,AC50,[7],22.1 µM (active)
same,outcome,[8],inactive
CCCCC(CC)COC(=O)c1ccccc1C(=O)O (stereo not given),outcome,[7],inactive
CCCCOC(=O)C(C)Oc1ccc(Oc2ccc(C(F)(F)F)cn2)cc1 (stereo not given),AC50,[4],25 µM (active)
same,outcome,[8],inactive
C[C@]12CC[C@@H]3c4ccc(O)cc4C[C@@H](CCCCCCCCCS(=O)CCCC(F)(F)C(F)(F)F)[C@H]3[C@@H]1CC[C@@H]2O (stereo not given in full),outcome,[4],inactive
same,outcome,[9],inactive
same,outcome,[1],inactive
same,outcome,[10],inactive
CCOC(=O)[C@H](C)Oc1ccc(Oc2nc3ccc(Cl)cc3o2)cc1,AC50,[8],3.18 µM (active)
CCOC(=O)NCCOc1ccc(Oc2ccccc2)cc1,outcome,[1],inactive
same,outcome,[10],inactive
COC(=O)c1ccc(CNS(C)(=O)=O)cc1S(=O)(=O)NC(=O)Nc1nc(OC)cc(OC)n1,outcome,[11],inactive
COC(=O)c1c(Cl)nn(C)c1S(=O)(=O)NC(=O)Nc1nc(OC)cc(OC)n1,AC50,[7],21.1 µM (active)
c1ccc2[nH]c(-c3cscn3)nc2c1,AC50,[12],25 µM (active)
same,AC50,[7],19.8 µM (active)
same,outcome,[3],inactive
same,outcome,[10],inactive
same,outcome,[13],inactive
CC(=O)[C@H]1CC[C@H]2[C@@H]3CCC4=CC(=O)CC[C@]4(C)[C@H]3CC[C@]12C,outcome,[7],inactive
CC1(C)C(C=C(Cl)Cl)C1C(=O)OCc1cccc(Oc2ccccc2)c1 (stereo not given),AC50,[4],40.2 µM (active)
CCCOC(=O)NCCCN(C)C,outcome,[2],inactive
C#CCOC(=O)[C@@H](C)Oc1ccc(Oc2ncc(Cl)cc2F)cc1,outcome,[1],inactive
same,outcome,[5],inactive
